Measured values from PubChem BioAssay.
The source made the active and inactive calls. Unless noted, no rule for the calls is given here.

What was measured:
[1] = test system: Wnt5a (protein binding on small-molecule microarray); assay: small molecules binding Wnt5a protein – biophysical, small-molecule microarray, 635/667 nm fluorescence, primary screen (AID 1142); settings: 635 nm fluorescence, higher = more signal;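 also: fluorescence read at 667 nm with signal to noise per printed feature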
[2] = ATP-based viability of Huh7 replicon cells – cell-based, CellTiter-Glo luminescence, basal, 48 h, cytotoxicity control for HCV replication inhibitor project, primary screen (AID 1143); settings: higher = more signal, called active from +8 up or from −8 down;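 also: Huh7 hepatoma cells carrying a hepatitis C replication reporter with no stimulus; test concentration not given here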
[3] = Pseudomonas biofilm growth suppression – PAO1 strain, BacTiter-Glo luminescence, LB-PBS, primary screen (AID 1144); settings: P. aeruginosa PAO1 biofilm, 12 h, higher = more signal
[4] = basal CRE-LacZ reporter activity in PC12 – cell-based, unstimulated, primary screen (AID 1145); settings: no forskolin, luminescence, 4.5 h, higher = more signal, called active from +8 up or from −8 down
[5] = forskolin-driven CRE-LacZ activity in PC12 – cell-based, CRE-LacZ reporter, forskolin-stimulated, primary screen (AID 1146); settings: luminescence, 4.5 h, higher = more signal, called active from +8 up or from −8 down;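 also: PC12 cells with 6xCRE LacZ reporter stimulated by forskolin 10 µM; beta-galactosidase reporter signal reflecting CREB driven transcription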
[6] = target: Streptavidin (Streptomyces avidinii) (UniProt P22629); assay: compounds binding control protein streptavidin – biophysical, small-molecule microarray, 635/667 nm fluorescence, artefact control for SMM compound annotation, primary screen (AID 1147); settings: higher = more signal;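 also: signal reflects streptavidin binding to arrayed compounds as a control protein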
Streptavidin (Streptomyces avidinii), sequence (P22629 whole entry, looked up): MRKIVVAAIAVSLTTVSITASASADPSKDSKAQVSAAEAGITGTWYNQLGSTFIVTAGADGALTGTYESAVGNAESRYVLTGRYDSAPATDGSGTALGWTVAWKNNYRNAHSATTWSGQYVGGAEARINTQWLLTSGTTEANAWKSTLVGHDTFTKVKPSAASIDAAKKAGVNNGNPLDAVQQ

[7] = probe aInhba binding on compound microarray – biochemical, small-molecule microarray, 635/667 nm fluorescence, primary screen (AID 1148); settings: higher = more signal;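 also: score merges 667nm spot fluorescence with signal-to-noise for antibody binding to printed compounds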
Torsin-1A (Homo sapiens) [8] = target: Torsin-1A (Homo sapiens) (UniProt O14656); assay: TOR1A wild-type binding on microarray – cell lysate, small-molecule microarray, lysate, 635/667 nm, primary screen (AID 1149); settings: COS7 hTOR1A-WT lysate, 635 nm fluorescence, higher = more signal
Torsin-1A (Homo sapiens), sequence (O14656 whole entry, looked up): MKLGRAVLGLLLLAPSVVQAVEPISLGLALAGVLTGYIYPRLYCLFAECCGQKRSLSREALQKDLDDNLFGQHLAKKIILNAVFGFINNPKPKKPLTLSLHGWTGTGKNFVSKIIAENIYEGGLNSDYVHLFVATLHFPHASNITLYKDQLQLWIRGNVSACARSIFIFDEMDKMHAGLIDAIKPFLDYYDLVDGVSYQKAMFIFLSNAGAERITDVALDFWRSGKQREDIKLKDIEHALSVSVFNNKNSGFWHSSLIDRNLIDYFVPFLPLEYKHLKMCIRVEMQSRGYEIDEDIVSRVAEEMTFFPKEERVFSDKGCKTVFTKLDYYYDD

Torsin-1A (Homo sapiens) [9] = target: Torsin-1A (Homo sapiens) (UniProt O14656); assay: torsin A mutant lysate binding on microarrays – cell lysate, small-molecule microarray, COS7 lysate, 635/667 nm fluorescence, primary screen (AID 1150); settings: COS7 hTOR1A mutant lysate, 635 nm fluorescence, higher = more signal;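 also: score pools 667 nm emission and signal to noise measuring lysate protein binding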
[10] = test system: Sonic hedgehog protein (Shh); assay: Sonic hedgehog microarray binding compounds – biochemical, small-molecule microarray, 635/667 nm fluorescence, primary screen (AID 1151); settings: 635 nm fluorescence, higher = more signal;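 also: Shh protein binding to compounds spotted on small-molecule microarray slides; score combines spot fluorescence intensity with signal-to-noise across triplicate slides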
[11] = optical density shifts of acrAB sulA E. coli – strain DRC41, OD650, 48 h, E. coli filamentation inducer project, primary screen (AID 1152); settings: higher = more signal, called active from +8 up or from −8 down;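 also: E. coli MC1000 strain DRC41 lacking acrAB efflux pump and sulA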
[12] = probe aLefty1 binding on compound microarray – biochemical, small-molecule microarray, 635/667 nm fluorescence, primary screen (AID 1153); settings: higher = more signal;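 also: score merges spot fluorescence with signal-to-noise ratio from the scanned slide images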
[13] = plasmodial surface anion channel blockers, osmotic lysis – cell-based, P. falciparum Indochina, OD700, 1 h, primary screen (AID 1154); settings: P. falciparum Indochina infected RBC osmotic lysis, higher = more signal, called active from +8 up or from −8 down
[14] = plasmodial surface anion channel blockers, osmotic lysis – cell-based, P. falciparum Indochina, OD700, 2 h, primary screen (AID 1155);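 also: lysis reports solute entry through the parasite surface anion channel PSAC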; settings: P. falciparum Indochina infected erythrocytes, higher = more signal, called active from +8 up or from −8 down
[15] = changes in parasitized red cell lysis, either direction – P. falciparum Indochina, OD700, 3 h, PSAC antagonist project, primary screen (AID 1156); settings: P. falciparum-infected erythrocytes, osmotic lysis, higher = more signal, called active from +8 up or from −8 down
[16] = plasmodial surface anion channel blockers, osmotic lysis – cell-based, P. falciparum Indochina, OD700, 18 h, primary screen (AID 1157); settings: P. falciparum Indochina infected erythrocytes, osmotic lysis OD700, 18 h; higher = more signal, called active from +8 up or from −8 down
[17] = S6 kinase pathway phospho-S6 level changes – cell-based, A549, cytoblot, luminescence, serum-stimulated, primary screen (AID 1158); settings: 5 h, higher = more signal;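 also: serum-stimulated A549 lung adenocarcinoma cells; signal is phosphorylated S6 detected by cytoblot immunostaining with HRP secondary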
[18] = target: NADPH oxidase 2 (Homo sapiens) (UniProt P04839); assay: compounds shifting NOX2 Amplex Red fluorescence – cell-based, HEK293-NOX2, PMA-stimulated, NOX inhibitor project, primary screen (AID 1159); settings: 45 min, higher = more signal, called active from +8 up or from −8 down; also: test concentration not given here
NADPH oxidase 2 (Homo sapiens), sequence (P04839 whole entry, looked up): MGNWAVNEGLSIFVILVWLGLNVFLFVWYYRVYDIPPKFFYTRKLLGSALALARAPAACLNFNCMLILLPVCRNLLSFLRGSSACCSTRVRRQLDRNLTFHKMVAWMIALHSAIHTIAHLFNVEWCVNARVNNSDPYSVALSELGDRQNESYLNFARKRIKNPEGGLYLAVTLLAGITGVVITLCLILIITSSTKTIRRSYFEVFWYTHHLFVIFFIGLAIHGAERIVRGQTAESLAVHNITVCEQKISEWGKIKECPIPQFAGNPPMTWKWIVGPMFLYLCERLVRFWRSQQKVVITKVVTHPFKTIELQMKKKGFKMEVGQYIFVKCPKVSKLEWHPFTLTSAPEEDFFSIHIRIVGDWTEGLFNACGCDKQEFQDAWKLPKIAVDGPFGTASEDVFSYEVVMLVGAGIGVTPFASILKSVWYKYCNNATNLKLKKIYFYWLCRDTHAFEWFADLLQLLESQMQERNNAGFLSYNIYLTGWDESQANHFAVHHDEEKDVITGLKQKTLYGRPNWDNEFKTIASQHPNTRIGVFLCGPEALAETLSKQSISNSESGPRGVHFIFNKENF

[19] = target: NADPH oxidase 4 (Homo sapiens) (UniProt Q9NPH5); assay: compounds shifting NOX4 Amplex Red fluorescence – cell-based, HEK293-NOX4, tetracycline-induced, NOX inhibitor project, primary screen (AID 1160); settings: HEK293-NOX4, Amplex Red H2O2 fluorescence, 45 min; higher = more signal, called active from +8 up or from −8 down
NADPH oxidase 4 (Homo sapiens), sequence (Q9NPH5 whole entry, looked up): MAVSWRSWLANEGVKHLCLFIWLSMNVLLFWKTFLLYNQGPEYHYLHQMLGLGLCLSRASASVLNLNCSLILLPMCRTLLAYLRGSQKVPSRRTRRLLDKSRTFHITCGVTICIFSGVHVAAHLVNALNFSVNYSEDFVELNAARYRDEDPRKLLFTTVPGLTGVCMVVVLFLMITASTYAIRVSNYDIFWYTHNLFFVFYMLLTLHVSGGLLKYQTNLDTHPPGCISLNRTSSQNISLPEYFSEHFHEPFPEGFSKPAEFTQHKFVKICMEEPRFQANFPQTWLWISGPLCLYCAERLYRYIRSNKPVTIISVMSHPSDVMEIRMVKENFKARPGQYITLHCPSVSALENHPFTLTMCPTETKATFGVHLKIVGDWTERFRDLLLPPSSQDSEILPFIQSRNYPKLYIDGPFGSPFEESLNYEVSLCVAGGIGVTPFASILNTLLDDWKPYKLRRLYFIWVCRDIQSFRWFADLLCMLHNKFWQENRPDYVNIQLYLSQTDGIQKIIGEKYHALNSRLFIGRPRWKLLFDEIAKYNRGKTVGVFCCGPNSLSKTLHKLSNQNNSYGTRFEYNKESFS

[20] = target: NADPH oxidase 5 (Homo sapiens) (UniProt Q96PH1); assay: compounds shifting NOX5 Amplex Red fluorescence – cell-based, HEK293-NOX5, NOX inhibitor project, primary screen (AID 1161); settings: HEK293-NOX5, ionomycin, 45 min, higher = more signal
NADPH oxidase 5 (Homo sapiens), sequence (Q96PH1 whole entry, looked up): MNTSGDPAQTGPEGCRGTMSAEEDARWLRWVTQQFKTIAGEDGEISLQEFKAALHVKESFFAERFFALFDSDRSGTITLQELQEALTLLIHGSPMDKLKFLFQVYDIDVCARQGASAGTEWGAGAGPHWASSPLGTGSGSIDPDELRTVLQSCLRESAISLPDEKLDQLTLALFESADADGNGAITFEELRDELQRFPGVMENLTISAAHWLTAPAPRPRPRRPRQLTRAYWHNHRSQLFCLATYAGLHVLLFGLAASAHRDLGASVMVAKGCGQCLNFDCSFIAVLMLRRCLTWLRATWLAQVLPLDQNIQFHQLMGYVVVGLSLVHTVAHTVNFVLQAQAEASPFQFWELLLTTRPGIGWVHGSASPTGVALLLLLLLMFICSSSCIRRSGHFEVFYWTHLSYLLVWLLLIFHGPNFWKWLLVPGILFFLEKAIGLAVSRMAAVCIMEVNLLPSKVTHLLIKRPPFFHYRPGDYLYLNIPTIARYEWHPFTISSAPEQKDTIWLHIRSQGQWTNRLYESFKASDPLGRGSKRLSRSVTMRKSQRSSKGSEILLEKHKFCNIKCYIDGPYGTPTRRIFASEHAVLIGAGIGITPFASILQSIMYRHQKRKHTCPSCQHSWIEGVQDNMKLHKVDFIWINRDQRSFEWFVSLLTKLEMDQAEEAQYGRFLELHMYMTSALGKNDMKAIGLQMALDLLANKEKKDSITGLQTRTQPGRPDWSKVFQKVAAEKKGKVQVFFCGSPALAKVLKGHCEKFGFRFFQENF

Row | Compound | composite z-score [1] | z-score [2] | z-score [3] | z-score [4] | z-score [5] | composite z-score [6] | composite z-score [7] | composite z-score (Torsin-1A (Homo sapiens) [8]) | composite z-score (Torsin-1A (Homo sapiens) [9]) | composite z-score [10] | z-score [11] | composite z-score [12] | z-score [13] | z-score [14] | z-score [15] | z-score [16] | z-score [17] | z-score [18] | z-score [19] | z-score [20]
1 | CCCCN1CC=CC23O[C@@H]4C=CCOC(=O)[C@@H]4[C@H]2C(=O)N(CCCCCCO)[C@@H]3C1=O (stereo not given in full) | -0.575 | 0.205 (inactive) | 1.05 (inactive) | -0.0899 (inactive) | 1.12 (inactive) | -1.35 | -0.249 | -0.873 | -0.748 | -0.711 | -0.413 (inactive) | -0.195 | 2.08 (inactive) | 0.393 (inactive) | 1.09 (inactive) | 0.405 (inactive) | 0.133 | 1.09 (inactive) | -0.282 (inactive) | 1.63
2 | C=CCNC(=O)[C@@H]1[C@H]2C(=O)O[C@H](c3ccccc3)[C@H](c3ccccc3)N2[C@H](c2ccc(OCCO)cc2)[C@@]12C(=O)N(C(=O)OCCOC)c1ccc(C#CCNC(N)=O)cc12 | 0.372 | -1.1 (inactive) | 0.388 (inactive) | 0.505 (inactive) | -0.419 (inactive) | 0.348 | 0.115 | 0.609 | 0.733 | 1.56 | 1.43 (inactive) | 0.284 | 4.2 (inactive) | 0.921 (inactive) | 1.47 (inactive) | 0.514 (inactive) | 0.472 | 0.827 (inactive) | -0.213 (inactive) | 0.0624
3 | CCC(CC)C(O)C1C=CC2C(=O)N(c3ccccc3)C(=O)C2N1Nc1ccccc1 (stereo not given) | 0.213 | -0.125 (inactive) | -1.63 (inactive) | 1.01 (inactive) | -0.814 (inactive) | 1.21 | 0.948 | -0.0952 | 0.423 | 0.494 | 0.878 (inactive) | 0.947 | 4.73 (inactive) | 0.696 (inactive) | 0.301 (inactive) | 0.95 (inactive) | -0.709 | -0.588 (inactive) | -3.29 (inactive) | -3.4
4 | C#CCNCc1ccccc1 | -0.0766 | -0.0359 (inactive) | 1.16 (inactive) | -0.882 (inactive) | 0.531 (inactive) | 0.202 | -0.134 | 0.335 | 0.442 | 0.442 | -0.131 (inactive) | -0.235 | 0.229 (inactive) | 0.876 (inactive) | -0.116 (inactive) | 0.409 (inactive) | -0.255 | -12.1 (active) | -0.493 (inactive) | 0.615
5 | CCOC(=O)C[C@H]1[C@H](OC(=O)c2ccc(C(=O)c3ccccc3)cc2)[C@@H](NC(=O)Cc2ccc(OC)cc2)c2cc(OCCCO)ccc2N1C(=O)c1ccc2ccccc2n1 | 0.112 | 0.0378 (inactive) | -0.193 (inactive) | 0.745 (inactive) | -0.668 (inactive) | 0.619 | 0.158 | -0.202 | 0.561 | 0.671 | 0.378 (inactive) | 0.131 | 3.85 (inactive) | 1.05 (inactive) | -0.392 (inactive) | 0.604 (inactive) | -0.0822 | -1.03 (inactive) | 0.492 (inactive) | 1.53
6 | O=C1[C@@]23C=C(Br)[C@H](C[C@@H]2COC3)[C@]12CO2 | -0.139 | -0.38 (inactive) | -0.00184 (inactive) | 1.04 (inactive) | 1.78 (inactive) | -1.08 | -0.204 | -0.672 | -0.666 | -0.0003 | -0.508 (inactive) | 0.151 | 0.483 (inactive) | -0.0352 (inactive) | -0.103 (inactive) | -0.334 (inactive) | 0.424 | 0.447 (inactive) | -1.92 (inactive) | -4.05
7 | O=C1C[C@@](C(=O)NCc2ccccc2)(c2ccc([N+](=O)[O-])cc2)[C@@H](c2ccc(CO)cc2)N1CC12CC3CC(CC(C3)C1)C2 | 0.38 | -4.73 (inactive) | 0.657 (inactive) | 0.674 (inactive) | -0.841 (inactive) | -0.243 | -0.189 | 0.352 | 0.368 | 1.99 | 0.874 (inactive) | -0.287 | 5.33 (inactive) | 0.786 (inactive) | 3.76 (inactive) | 0.674 (inactive) | -0.0355 | 0.208 (inactive) | -0.821 (inactive) | 1.1
8 | CN(C)CCCCCCNC(=O)[C@@H]1C[C@@H]2C(=O)N3CCC[C@H]3C(=O)N2[C@@H]1c1ccc(O)cc1 | 0.21 | -0.892 (inactive) | -0.999 (inactive) | 0.561 (inactive) | -0.439 (inactive) | -0.331 | 0.138 | 1.4 | 1.46 | 2.17 | 1.12 (inactive) | 0.457 | 0.974 (inactive) | -1.24 (inactive) | 1.09 (inactive) | -1.93 (inactive) | 1.12 | -0.245 (inactive) | -0.176 (inactive) | 0.884
9 | O=C1NC(=O)C2C1C=CC(C(O)C=Cc1ccc([N+](=O)[O-])cc1)N2Nc1ccc(Cl)cc1Cl (stereo not given) | 0.28 | 0.099 (inactive) | -0.402 (inactive) | 0.253 (inactive) | 0.342 (inactive) | 1.14 | 0.317 | 0.339 | 0.417 | -0.08 | -2.11 (inactive) | 0.501 | 10.1 (active) | 2.46 (inactive) | 2.09 (inactive) | 1.66 (inactive) | -1 | -0.82 (inactive) | -6 (inactive) | -1.45
